# Source: PubChem BioAssay AID782 (Emory University Molecular Libraries Screening Center, 2007)
# Screen size: about 220,000 compounds; about 800 (0.36%) were called active. The sample holds actives, similar compounds and a random draw of the others, so the mix is not that of the screen.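 The calls were made as follows: active = inhibition above about 30% (limit read from the data); inactive = the rest.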
# Biological target: Eukaryotic translation initiation factor 4E (Mus musculus) + Eukaryotic translation initiation factor 4 gamma 1 (Homo sapiens) (UniProt P63073+Q04637)
# Sequence (P63073 whole entry, looked up, the tested form may be a part): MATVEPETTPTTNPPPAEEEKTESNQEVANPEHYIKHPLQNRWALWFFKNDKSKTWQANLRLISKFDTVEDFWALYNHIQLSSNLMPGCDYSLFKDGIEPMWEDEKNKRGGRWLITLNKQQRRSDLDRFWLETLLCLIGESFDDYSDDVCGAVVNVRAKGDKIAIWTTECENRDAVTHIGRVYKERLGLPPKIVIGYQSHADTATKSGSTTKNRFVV
# Sequence (Q04637 whole entry, looked up, the tested form may be a part): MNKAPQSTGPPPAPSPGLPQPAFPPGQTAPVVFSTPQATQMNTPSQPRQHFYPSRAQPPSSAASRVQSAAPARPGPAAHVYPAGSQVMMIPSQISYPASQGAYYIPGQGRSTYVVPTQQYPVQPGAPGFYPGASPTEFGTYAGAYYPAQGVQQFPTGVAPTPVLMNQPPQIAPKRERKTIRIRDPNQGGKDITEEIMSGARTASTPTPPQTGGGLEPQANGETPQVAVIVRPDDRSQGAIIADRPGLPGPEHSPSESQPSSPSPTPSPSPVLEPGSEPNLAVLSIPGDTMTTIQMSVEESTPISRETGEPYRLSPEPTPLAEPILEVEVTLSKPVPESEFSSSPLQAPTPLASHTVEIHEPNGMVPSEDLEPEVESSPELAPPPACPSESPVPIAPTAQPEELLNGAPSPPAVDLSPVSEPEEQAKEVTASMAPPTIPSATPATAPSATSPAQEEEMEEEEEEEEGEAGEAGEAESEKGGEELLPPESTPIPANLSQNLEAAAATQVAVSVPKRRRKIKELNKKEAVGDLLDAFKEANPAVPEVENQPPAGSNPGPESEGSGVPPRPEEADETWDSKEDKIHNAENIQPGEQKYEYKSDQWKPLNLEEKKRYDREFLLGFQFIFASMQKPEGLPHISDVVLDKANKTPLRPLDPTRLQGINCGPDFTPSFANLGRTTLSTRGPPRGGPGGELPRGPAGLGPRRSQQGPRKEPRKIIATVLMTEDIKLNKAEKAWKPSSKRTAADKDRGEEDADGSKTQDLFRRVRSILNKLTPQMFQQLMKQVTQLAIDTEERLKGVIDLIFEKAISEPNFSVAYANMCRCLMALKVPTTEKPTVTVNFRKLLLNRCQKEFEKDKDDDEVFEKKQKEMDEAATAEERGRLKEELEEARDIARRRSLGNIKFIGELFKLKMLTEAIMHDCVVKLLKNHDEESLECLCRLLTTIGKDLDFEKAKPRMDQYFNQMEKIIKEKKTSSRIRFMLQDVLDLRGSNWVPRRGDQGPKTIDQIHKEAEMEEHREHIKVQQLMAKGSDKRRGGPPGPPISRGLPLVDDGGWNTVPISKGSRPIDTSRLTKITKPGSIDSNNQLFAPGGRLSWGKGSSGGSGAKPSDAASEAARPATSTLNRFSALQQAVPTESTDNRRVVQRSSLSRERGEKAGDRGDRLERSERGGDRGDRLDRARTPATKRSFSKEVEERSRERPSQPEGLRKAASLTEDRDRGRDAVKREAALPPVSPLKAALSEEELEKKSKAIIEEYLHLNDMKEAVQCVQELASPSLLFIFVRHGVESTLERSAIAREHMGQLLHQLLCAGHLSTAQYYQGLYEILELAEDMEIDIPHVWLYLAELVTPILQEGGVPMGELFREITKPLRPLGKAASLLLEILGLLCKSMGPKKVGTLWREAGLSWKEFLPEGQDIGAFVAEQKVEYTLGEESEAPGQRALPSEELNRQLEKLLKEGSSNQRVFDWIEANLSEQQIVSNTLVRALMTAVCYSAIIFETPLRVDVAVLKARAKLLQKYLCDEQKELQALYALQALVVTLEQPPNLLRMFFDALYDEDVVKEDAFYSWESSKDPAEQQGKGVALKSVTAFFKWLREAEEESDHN
# Experiment: eIF4E–eIF4G protein interaction inhibitors, primary screen, biochemical, uHTS, TR-FRET, eIF4GI fragment (AID 782);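 also: 0% = full FRET control wells and 100% = background wells lacking eIF4GI fragment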
# Details: TR-FRET eIF4E-eIF4GI(517-606) binding, 2 h; at 21.7 µM; stronger effect = higher value
row,Structure (SMILES),inhibition
1,CCc1ccc(N(CC(=O)Nc2sc3c(c2C(=O)OC)CCCC3)S(C)(=O)=O)cc1,1.86% (inactive)
2,COCCNC(=O)Nc1ccc2nc(-c3ccco3)c(-c3ccco3)nc2c1,53.1% (active)
3,CCOC(=O)N1CCN(C(c2cccnc2)c2ccc3cccnc3c2O)CC1 (stereo not given),41.4% [fluorescence artefact?] (active)
4,CCOC(=O)C1=NN(c2ccc(Cl)cc2)/C(=C/C2=NCCc3cc(OC)c(OC)cc32)S1,2.69% (inactive)
5,Cc1cc(C)c2c(c1)cc(C)c1nnc(SCC(=O)Nc3cc(C)on3)n12,0.38% (inactive)
6,COc1ccc(NC(=O)c2oc3ccc(S(=O)(=O)N4CCOCC4)cc3c2C)cc1,-0.4% (inactive)
7,COC(=O)[C@@H]1C[C@@]2(O)[C@@H](O)[C@@H](O)[C@@H](O)C[C@H]2N1Cc1ccc(C)s1,96% (active)
8,CC(C)(C)c1cc(C(=O)NN)n(Cc2ccc(Cl)cc2Cl)n1,3.29% (inactive)
9,CC(=O)Nc1ccc(S(=O)(=O)N(C)c2ccc(OCC(=O)OCC(=O)N3CCCCC3)cc2)cc1,-2.79% (inactive)
10,CC(NC(=O)C(=O)NN=C1CCC(C(C)(C)C)CC1)c1ccccc1 (stereo not given),2.57% (inactive)
11,CCCn1c(SCC(=O)Nc2cccc(C(=O)OCC)c2)nnc1-c1ccoc1C,-5.54% (inactive)
12,O=c1cc(O)nc(SCc2ccccc2Cl)[nH]1,-11.7% (inactive)
13,Oc1c(C(c2ccccn2)N2CCOCC2)ccc2cccnc12 (stereo not given),5.26% (inactive)
14,COc1ccccc1-n1ccnc1SCC(=O)NC(C)(C)C,-3.84% (inactive)
15,CC(NCc1nc2ccccc2n1C)C12CC3CC(CC(C3)C1)C2 (stereo not given),3.84% (inactive)
16,Cc1ccc(N(C(=O)c2ccc(CN3CCOCC3)o2)C(C(=O)NCCC(C)C)c2cccs2)c(C)c1 (stereo not given),3.08% (inactive)
17,COc1ccccc1OCC(=O)O/N=C(\N)c1ccccn1,4.41% (inactive)
18,COc1ccc(-c2nn(-c3ccccc3)cc2/C=C\C(=O)N2CCOCC2)cc1[N+](=O)[O-],1.3% (inactive)
19,Cc1cc(C(=O)N/N=C/c2ccccc2[N+](=O)[O-])c(C)o1,2.6% (inactive)
20,O=C(/C=C\c1ccc2c(c1)OCO2)NC1(C(=O)Nc2ccc3c(c2)OCCO3)CCCCC1,3.6% (inactive)
21,COc1ccc(Cc2nnc(NC(=O)Cc3cccs3)s2)cc1,30.8% (active)
22,Cc1cccc(N(C)C(=O)c2cc3c(=O)[nH]c4ccc(C)cc4c3s2)c1,-9.17% (inactive)
23,CCOc1ccc(-n2cnc3c(=O)[nH]c(N)nc32)cc1,-1.7% (inactive)
24,COCc1c(N)c(C)nc(Cl)c1C#N,33.5% (active)
25,CCC(C)(C)NC(=O)/C=C/c1cc(OC)c(OC)c(S(=O)(=O)N2CCc3ccccc32)c1,-2.6% (inactive)
26,CC(C)CNc1ncnc2c1cnn2Cc1ccc(Cl)cc1,-0.57% (inactive)
27,COc1ccc(C2C(C(=O)N3CCN(c4ccc(OC)cc4)CC3)c3ccccc3C(=O)N2C)cc1 (stereo not given),-1.58% (inactive)

row,Structure (SMILES),inhibition
1,C=C(C)C(=O)O[C@H]1C/C(C)=C\C(=O)/C=C(\C)[C@H](O)[C@@H]2OC(=O)C(=C)[C@@H]21,2.79% (inactive)
2,O=S(=O)(Cc1noc(-c2ccc(OC(F)(F)F)cc2)n1)c1ccc(F)cc1,-0.8% (inactive)
3,CC(C)(C)NC(=O)C(=O)NN=C1CCCCCCC1,39.2% (active)
4,CCOC(=O)c1c(NC(=O)CSc2nnc(CNc3ccc(C)cc3C)o2)sc(C)c1C,-0.54% (inactive)
5,COC(=O)c1sc2[nH]c(=S)n(N)c(=O)c2c1C,-5.75% (inactive)
6,Cn1c(S(=O)(=O)O)nc2ccccc21,3.14% (inactive)
7,O=C(c1ccc(F)cc1)N1CCCC(c2nc(-c3cccs3)no2)C1 (stereo not given),3.08% (inactive)
8,Cc1ccc(-c2nc(SCC(=O)Nc3ccccc3OC(F)F)c3c(C)c(C(=O)O)sc3n2)cc1,34.5% (active)
9,COC(=O)[C@@H]1C[C@@]2(O)[C@H](O)[C@H](O)[C@H](O)C[C@H]2N1Cc1ccc(C)s1,-1.88% (inactive)
10,Cc1ccnc(NC(=O)CCCOc2ccccc2)c1,3.5% (inactive)
11,Cc1ccc(NC(=S)NC(NC(=O)Cc2cccc3ccccc23)C(Cl)(Cl)Cl)cc1 (stereo not given),-28% (inactive)
12,Cc1c(C(=O)N/N=C/c2ccccc2)[nH]c2c([N+](=O)[O-])cccc12,94.2% (active)
13,COc1ccc(NC(=O)COc2ccc(C(=O)OCC(=O)N(C)C3CCS(=O)(=O)C3)cc2OC)cc1 (stereo not given),-0.66% (inactive)
14,Cc1ccc(S(=O)(=O)N2CCN(S(=O)(=O)N3CCOCC3)CC2)cc1,0.52% (inactive)
15,C=CCn1c(N)cc(=O)nc1SCC(=O)Nc1cccc2ccccc12,30.1% (active)
16,C=C1C2C[C@H](O)C(C)(C)[C@@]2(O)[C@H](O)C[C@]23C[C@@](C)(O)[C@H](CC[C@H]12)[C@H]3O (stereo not given in full),-4.67% (inactive)
17,CC(=O)Nc1cccc(/C(C)=N/NC(=O)c2c(-c3ccccc3Cl)noc2C)c1,1.91% (inactive)
18,COC(=O)c1cc2occc2n1Cc1nc(-c2ccccc2C)oc1C,4.23% (inactive)
19,O=S(=O)(NCCOc1cccc2cccnc12)c1ccc(F)cc1,-10.8% (inactive)
20,Cc1c(CN2CCC(CO)(CCOc3ccccc3)CC2)[nH]c2ccc(Cl)cc12,3.73% (inactive)
21,COCc1cc(=O)[nH]c(-c2ccc(C(F)(F)F)cc2)n1,-4.61% (inactive)
22,C/C=C/C(=O)Nc1nnc(C(C)C)s1,-1.19% (inactive)
23,N#CCCCn1c(O)c(N=NC(=O)C(O)c2ccccc2)c2ccccc21 (stereo not given),1.55% (inactive)
24,O=C1c2ccccc2C(O)N1Cc1ccccc1Cl (stereo not given),43.6% (active)
25,O=[N+]([O-])c1cccc(-c2nnc3c4ccccc4c4ccccc4n23)c1,13.6% (inactive)
26,CCOC(=O)c1cnc2[nH]c3ccccc3n2c1=O,13.5% (inactive)
27,Cc1ccnc(NC(=O)C(C)N2C(=O)c3ccccc3C2=O)c1 (stereo not given),1.43% (inactive)

row,Structure (SMILES),inhibition
1,NC(N)=Nc1nc2ccc(Br)cc2c(=O)[nH]1,-3.42% (inactive)
2,CC(C)(C)NC(=O)Cn1cnc2cc([N+](=O)[O-])ccc2c1=O,6.94% (inactive)
3,CC(=O)c1c(Nc2ccccc2)sc(C(=O)c2ccccc2)c1C,0.53% (inactive)
4,Cc1c(Cl)cccc1NC(=S)NCc1ccc2c(c1)OCO2,3.45% (inactive)
5,Cc1[nH]n(C)c(=O)c1C(=O)c1c(-c2c(Cl)cccc2Cl)noc1C,-1.16% (inactive)
6,O=C(Cc1c[nH]c2ccccc12)OCCOC(=O)Cc1c[nH]c2ccccc12,0.18% (inactive)
7,S=c1[nH]nc(-c2ccco2)n1/N=C/c1ccccc1,-0.4% (inactive)
8,Cc1ccc(N2C(=O)c3ccccc3C2(O)c2ncc[nH]2)cc1 (stereo not given),55.4% (active)
9,CCn1c(=O)c([N+](=O)[O-])c(NCc2ccc3c(c2)OCO3)c2ccccc21,-2.34% (inactive)
10,Cc1ccc(Nc2nc(N)nc(CSc3nnc(C)s3)n2)cc1,3.78% (inactive)
11,CN=C1C=C/C(=N/N=c2\ccn(O)cc2C)C=C1C,3.23% (inactive)
12,CCOC(=O)CNC(=O)/C(=C\c1ccc(F)cc1)NC(=O)c1ccccc1,0.01% (inactive)
13,Cc1nc(Cl)c(C#N)c2c1CCCC2,5.36% (inactive)
14,CCc1nnc(NC(=O)Cc2cccs2)s1,28.2% (inactive)
15,CC(C)NC(=S)NN=C1CCCCCCCCCCC1,-4.16% (inactive)
16,CSc1nc(C)nc(C2CC2)c1C#N,-3.41% (inactive)
17,Nc1nc(SCc2ccccc2Cl)n[nH]1,-1.58% (inactive)
18,Cc1ccc(N(C(=O)C(F)(F)F)C(C(=O)NC2CCCCC2)c2ccncc2)cc1C (stereo not given),4.58% (inactive)
19,COC(=O)c1cc(NC(=O)c2cc(C(C)(C)C)nn2Cc2cccc(C)c2)ccc1N1CCOCC1,-1.37% (inactive)
20,CCNC(=S)N1CCN(CCN=CC2=C(O)CC(C)(C)CC2=O)CC1,2.72% (inactive)
21,FC(F)(F)c1nnc2ccc(N3CCN(c4ccccc4)CC3)nn12,0.95% (inactive)
22,Cc1cc2nc3c(=O)n(Cc4ccccc4)c(=O)[nH]c3nc2cc1N,7.59% (inactive)
23,CC(C)=C(NC(=O)c1ccccc1)C(=O)N/N=C(\C)c1ccccc1O,2.96% (inactive)
24,COc1cc(C(=S)N2CCOCC2)ccc1O,-0.65% (inactive)
25,CCOc1cc(C(=O)OCC(=O)Nc2cccc(C)c2)ccc1OCC(=O)N1CCOCC1,0.63% (inactive)
26,O=C(NC(Cc1c[nH]c2ccccc12)C(=O)O)/C(=C/c1ccco1)NC(=O)c1ccccc1 (stereo not given),1.5% (inactive)
